# From PubChem BioAssay AID686978 (National Center for Advancing Translational Sciences (NCATS), 2013)
# The campaign covered roughly 420,000 compounds. About 64,000 (15%) were called active. Not shown: some 27% with an inconclusive outcome. These entries were drawn from the full list. A number with no mark means an inactive call. The call rests on the fitted dose curve; in most records, active means well fitted inhibition curve with a large enough effect; inconclusive means small, poorly fitted or top-dose-only effect; inactive means flat fitted curve, though single readings scatter.
# Assay: qHTS for Inhibitors of human tyrosyl-DNA phosphodiesterase 1 (TDP1): qHTS in cells in absence of CPT; further: nearly all actives have a fitted effect of over 55% in size
# Details: DT40 Tdp1-/- hTDP1 cells, no CPT, ATP luminescence, 48 h; activity change, negative = growth inhibition: at 46.2 µM (top of the series)
# Outline: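 Luminescent ATP content (CellTiter-Glo) served as the growth readout. Knockout chicken DT40 cells expressing human TDP1 were exposed to compounds without camptothecin for a minimum 48 hr at 37 °C.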
# On the % scale 0 is the no-effect control and ±100 the full control effect; potency means the concentration at half of the fitted maximal effect.
SMILES,"activity change, negative = growth inhibition [%]",Potency
CCC1(C2CCN(Cc3cccnc3)CC2)NC(=O)N(CC2COc3ccccc3O2)C1=O (stereo not drawn),-22.5,–
COCCNC(=O)CN(Cc1ccco1)C(=O)CCC(=O)Nc1nccs1,3.21,–
O=C(c1cccc(C(=O)N2CCc3ccccc32)n1)N1CCc2ccccc21,-27,–
Cc1ccccc1N1CC(C(=O)Nc2ccc(S(=O)(=O)N3CCCC3)cc2)CC1=O (stereo not drawn),-26,–
Cc1cccc(OCCSc2nc3ccccc3n2CC(=O)N2CCCCC2)c1C,–,23.1 µM (active)
CCNC(=O)CC1C(=O)N(c2ccc(F)cc2)C(=O)N1CCc1sccc1C (stereo not drawn),-13.8,–
O=C(O)CSC(NC(=O)c1cccnc1)(C(F)(F)F)C(F)(F)F,-1.73,–
COc1ccc(C2/C(=C(/O)c3ccc(OC(C)C)cc3)C(=O)C(=O)N2CCCN2CCOCC2)cc1 (stereo not drawn),2.51,–
CCOC(=O)c1nnn(-c2nonc2-n2cccc2)c1CN1CCC(C(=O)OCC)CC1,–,18.4 µM (active)
O=C(Nc1ccc2c(c1)OCO2)c1ccc(N2C(=O)c3ccccc3C2=O)cc1,-6.15,–
C=C1C=C(C(F)F)n2ncc(C(=O)NCCc3ccccc3OC)c2N1,–,17.8 µM (active)
Brc1ccccc1C1Nc2cccc3cccc(c23)N1,-26.5,–
CC(C)C[C@H]1CN=C(Nc2ccccc2)N1CC1CCCCC1,–,16.4 µM (active)
COc1ccc(N=Nc2c(-c3ccc(OC)cc3)[nH]oc2=O)cc1,-12.5,–
COC(CNC(=O)Cn1ncc2ccsc2c1=O)OC,-4.15,–
CCOC(=O)c1sc(=NC(=O)c2ccc(Br)cc2)n(C)c1C,8.68,–
COc1cc(CCC(=O)OCC(=O)Nc2cccc(S(N)(=O)=O)c2)cc(OC)c1OC,-0.764,–
NC(=O)C1=C[C@@H](c2ccc3c(c2)OCO3)C[C@@H](OCCCCO)O1,2.17,–
CN(C)S(=O)(=O)c1ccc(N2CCCC2)c(C(=O)Nc2cccc(F)c2)c1,-22.9,–
COc1ccc(C(=O)OCC(=O)NCCCc2ccccc2)cc1OC,-25.8,–
CCCN(Cc1cc2cccc(C)c2[nH]c1=O)S(C)(=O)=O,9.52,–
CCC(=O)Nc1ccc(C)cc1-c1nc2ccccc2n(Cc2ccccc2)c1=O,-15.3,–
CC(C)c1nnc(NC(=O)C2CCCN2S(=O)(=O)c2ccc(Cl)cc2)s1 (stereo not drawn),-18.8,–
CS(=O)(=O)c1ccccc1C(=O)Nc1ccc2sccc2c1,14.5,–
O=C(CCNC(=O)Cn1ccc2ccccc2c1=O)NCCC1=CCCCC1,-1.25,–
CCC(=O)NCCc1nc2ccccc2n1CC,-1.27,–

SMILES,"activity change, negative = growth inhibition [%]",Potency
Cc1ccc2c(=O)cc(C(=O)NCCc3ccc(S(N)(=O)=O)cc3)oc2c1C,-26.4,–
Cc1oc2c(F)c(F)c(F)c(F)c2c1S(=O)(=O)Nc1cccc(C(F)(F)F)c1,–,20.6 µM (active)
Cc1cc(C)cc(OCC(=O)NC(C)c2ccccc2)c1 (stereo not drawn),-23.8,–
CC(=O)Nc1ccc(N2C(=O)CCC2=O)cc1C,-6.41,–
CC(C)n1c(-c2ccncc2)n[nH]c1=S,1.02,–
COc1ccc(NC(=O)C2CCCN(S(=O)(=O)c3c(C)[nH]c(=O)[nH]c3=O)C2)c(OC)c1 (stereo not drawn),14.1,–
Cc1ccc(CNC(=O)c2c(-c3ccccc3)noc2C)cc1,-4.56,–
CCOC(=O)C(=CNNc1ccsc1C(=O)OC)C(=O)OCC,–,10.3 µM (active)
C=C1C(=O)OC2C1CCC(C)=CCCC1(C)OC21 (stereo not drawn),–,3.26 µM (active)
O=C1NCCn2nc3ccccc3c21,0.602,–
C#CCN(C[C@H]1[C@H](OC(=O)NC2CCCC2)[C@H](OC(=O)NC2CCCC2)C[C@H]2C(=O)N(c3ccccc3)C(=O)[C@@H]12)S(=O)(=O)c1ccc(C)cc1,-8.47,–
CC(=O)Nc1ccc(OC(=O)COc2ccc(Br)cc2)cc1,22.7,–
CN1/C(=C\C(=O)c2cccnc2Cl)C(C)(C)c2ccccc21,–,16.4 µM (active)
CCN(CC)C(=O)CSC1c2ccccc2C(=O)N1c1ccccc1 (stereo not drawn),-17.6,–
Cc1ccc(NC(=O)COC(=O)CN2CCCCCC2=O)c(C)c1,-13.6,–
Cc1ccc(-c2csc(NNC(=O)c3ccccc3)n2)cc1,–,5.17 µM (active)
Cc1cc(C)cc(NS(=O)(=O)Cc2ccccc2)c1,-4.52,–
CC(C)Oc1ccc(CCc2n[nH]c(=S)n2Cc2ccccc2)cc1,–,20.6 µM (active)
COc1ccc(Nc2cc(=O)n(-c3ccccc3)c3c2c(=O)n(C)c(=O)n3C)cc1,-18.7,–
COc1ccc(C(=O)Nc2ccc(C(=O)NCC3CCCO3)cc2)c(OC)c1OC (stereo not drawn),1.23,–
CC(CO)(CO)NC(=O)c1ccc(=O)[nH]n1,7.23,–
O=S(=O)(c1ccccc1)N1CCc2ccccc21,-7.81,–
CCCOc1ccc(-c2nc(N)n[nH]2)cc1,-15.1,–
O=C(Cc1ccc(NC(=O)C2CCCN(C(=O)C3CCCCC3)C2)cc1)Nc1cccc(C(=O)N2CCCCC2)c1 (stereo not drawn),-20.7,–
Cc1ccc(-n2c(SCC(=O)Nc3cccc(F)c3)nc3c(oc4ccccc43)c2=O)cc1C,-22.3,–
CC(C)(CNCC(O)c1ccccc1)N1CCOCC1 (stereo not drawn),-5.05,–

SMILES,"activity change, negative = growth inhibition [%]",Potency
Cc1nnc(SCc2cc(=O)[nH]c(N3CCN(Cc4ccccc4)CC3)n2)s1,-2.6,–
COc1cc(NC(=O)CCS(=O)(=O)c2ccc3c(c2)oc(=O)n3C)cc(OC)c1,5.76,–
Cn1c(=NC(=O)CSCC(=O)N2CCOCC2)sc2ccccc21,-29.2,–
CN(CC(=O)NCc1ccc2c(c1)OCO2)CC(=O)Nc1ccc(F)c(F)c1F,1.96,–
N/C(=N/O)c1cccn1Cc1ccccc1[N+](=O)[O-],1.55,–
O=C(O)c1cc(S(=O)(=O)N(Cc2ccccc2)c2ccccc2)ccc1Cl,-0.896,–
O=C(O)CSc1ccc(S(=O)(=O)N2CCCC2)cn1,4.27,–
Cn1ccsc1=NC(=O)c1cc(S(=O)(=O)N2CCOCC2)ccc1Cl,1.11,–
CC(C)c1nccn1S(=O)(=O)c1cc([N+](=O)[O-])ccc1Cl,-15,–
COc1ccc(-c2ccc(C(=O)NCCN3CCOCC3)c3occc23)c(C)c1,–,20.6 µM (active)
CCN(C(=O)COC(=O)CCOc1cccc(C)c1)c1c(N)n(Cc2ccccc2)c(=O)[nH]c1=O,–,18.4 µM (active)
CN(C)CCNC(=O)/C(=C/c1cccc([N+](=O)[O-])c1)NC(=O)c1ccccc1,2.73,–
COc1ccc2[nH]cc(CCN3C(=O)c4ccc(C(=O)O)cc4C3=O)c2c1,-14.5,–
O=C(Nc1ccccc1Cl)Nn1cnnc1,2.76,–
Cc1cc(C)cc(CN2CCc3nnc(C(NS(C)(=O)=O)C(C)C)n3CC2)c1 (stereo not drawn),-16.9,–
COc1ccc(CSc2nnnn2-c2ccc(C(=O)O)cc2)cc1,2.56,–
CC1=C/C(=N\OS(=O)(=O)c2ccccc2)C=CC1=O,–,1 µM (active)
CN(C)CCCN1C(=O)CSC1c1ccc([N+](=O)[O-])cc1 (stereo not drawn),-10.4,–
O=S(=O)(c1ccccc1)N1CCC2(CC1)CN(Cc1nccs1)C2,-16.2,–
O=C1c2ccccc2S(=O)(=O)N1CC(O)Cn1c2ccccc2c2ccccc21 (stereo not drawn),-9.56,–
COc1cc(C2C3C(=O)N(c4ccccc4)C(=O)C3ON2c2ccccc2)ccc1O (stereo not drawn),-5.92,–
CC(=O)NC(Cc1c[nH]c2ccccc12)C(=O)O (stereo not drawn),-0.64,–
CC1(C(=O)NS(=O)(=O)c2ccc3ccccc3c2)CCN1C(=O)C1(c2ccc(Cl)cc2)CCC1 (stereo not drawn),-24.9,–
CCn1cc(C(=O)NCc2ccccc2)c(=O)c2cc(S(=O)(=O)N3CCCCC3)ccc21,–,7.31 µM (active)
Cc1ccc(/C(N)=N/OC(=O)COc2ccc(Cl)c(C)c2)cc1,-38.7,–
COc1c(F)c(F)c(C(=O)O)c(Nc2ccccc2C)c1F,-8.56,–

SMILES,"activity change, negative = growth inhibition [%]",Potency
CCc1nn(CC(=O)Nc2cccc(C)c2C)c(=O)c2cc3sccc3n12,-9.08,–
Cc1occc1C(=O)NC1CCCN(Cc2ccc(CC(C)C)cc2)C1 (stereo not drawn),–,20.6 µM (active)
Cc1ccccc1-n1nc(SCC(=O)O)sc1=S,-3.4,–
C=CCNC(=S)NNC(=O)COc1c(Cl)cc(Cl)cc1Cl,-26.5,–
COc1ccc(C#Cc2c(-c3ccc(OC)cc3)oc3ccc(-c4ccc5c(c4)OCO5)cc23)cc1,-5.09,–
CO/N=C/c1cn(-c2ccc(Cl)cc2)nn1,1.24,–
O=C(N/N=C/c1cc2c(cc1Br)OCO2)C1COc2ccccc2O1 (stereo not drawn),-18.1,–
O=C(Nc1ncc2c(n1)-c1ccccc1OC2)c1ccc(Cl)cc1,-18.8,–
Cc1ccc(S(=O)(=O)N(C)C)cc1NC(=O)c1n[nH]c(=O)c2ccccc12,–,23.1 µM (active)
COc1ccc(C(=O)N/N=C(\C)CC(=O)Nc2ccc(Cl)cn2)cc1,-17.9,–
CN1CCN(C2Cc3ccc(Cl)cc3Sc3ccc(F)cc32)CC1 (stereo not drawn),–,18.4 µM (active)
CC(=O)c1c(N2CCN(c3ccc(F)cc3)CC2)nc(=S)n(-c2ccccc2)c1C,–,20.6 µM (active)
COC(=O)CSc1nc(C)c2ccc(OC)cc2n1,-3.51,–
Cc1nc2cc(NC(=O)NCc3ccccc3)ccc2o1,-13.9,–
CCC(C)C(NC(=O)C1CCC(=O)N1C(=O)OCc1ccccc1)C(=O)NC(C(=O)N1CCCC1C(N)=O)C(C)CC (stereo not drawn),-5.48,–
Fc1cccc(Cl)c1CSc1ccc(-c2ccco2)nn1,-19.1,–
O=C(OCc1cc(Cl)ccc1OC(F)F)c1cccnc1,-12.6,–
O=C(Nc1ccc(Br)cn1)c1ccc([N+](=O)[O-])o1,–,5.17 µM (active)
Cn1cnnc1SCC(=O)NNC(=O)COc1ccc(Br)cc1,0.551,–
O=C(CN1CCOCC1)Nc1ccc(NC(=O)CN2CCOCC2)c(Cl)c1,-7.28,–
O=C(CSc1ccc(-c2ccccc2)nn1)NCC1CCCO1 (stereo not drawn),-15.8,–
CCCc1nc2c(C)cc(-c3nc4ccccc4n3C)cc2n1Cc1ccc(-c2ccccc2C(=O)O)cc1,-19.6,–
COc1ccccc1C(=O)N1C(CC(=O)Nc2ccccc2C)C(=O)NC2CCCCC21 (stereo not drawn),8.38,–
CCC(C)(C)NC(=O)C(c1ccc(O)cc1)N(Cc1ccco1)C(=O)CCC(=O)Nc1ccccn1 (stereo not drawn),-15.2,–
CSc1ncccc1C(=O)NCc1ccccc1Cl,6.16,–
